This is an account of results in publication PMC4336329 (PLoS ONE, 2015).

About 14,000 (4.5%) of roughly 310,000 compounds showed an effect of 50% or more. The effect is printed as a negative number. The full list was thinned out, with strong results kept by preference.
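Further: peak tail current of the secondary pulse compared with the same well before compound.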

Chain of human ether-à-go-go-related gene (hERG) potassium channel (Q12809 whole entry, looked up): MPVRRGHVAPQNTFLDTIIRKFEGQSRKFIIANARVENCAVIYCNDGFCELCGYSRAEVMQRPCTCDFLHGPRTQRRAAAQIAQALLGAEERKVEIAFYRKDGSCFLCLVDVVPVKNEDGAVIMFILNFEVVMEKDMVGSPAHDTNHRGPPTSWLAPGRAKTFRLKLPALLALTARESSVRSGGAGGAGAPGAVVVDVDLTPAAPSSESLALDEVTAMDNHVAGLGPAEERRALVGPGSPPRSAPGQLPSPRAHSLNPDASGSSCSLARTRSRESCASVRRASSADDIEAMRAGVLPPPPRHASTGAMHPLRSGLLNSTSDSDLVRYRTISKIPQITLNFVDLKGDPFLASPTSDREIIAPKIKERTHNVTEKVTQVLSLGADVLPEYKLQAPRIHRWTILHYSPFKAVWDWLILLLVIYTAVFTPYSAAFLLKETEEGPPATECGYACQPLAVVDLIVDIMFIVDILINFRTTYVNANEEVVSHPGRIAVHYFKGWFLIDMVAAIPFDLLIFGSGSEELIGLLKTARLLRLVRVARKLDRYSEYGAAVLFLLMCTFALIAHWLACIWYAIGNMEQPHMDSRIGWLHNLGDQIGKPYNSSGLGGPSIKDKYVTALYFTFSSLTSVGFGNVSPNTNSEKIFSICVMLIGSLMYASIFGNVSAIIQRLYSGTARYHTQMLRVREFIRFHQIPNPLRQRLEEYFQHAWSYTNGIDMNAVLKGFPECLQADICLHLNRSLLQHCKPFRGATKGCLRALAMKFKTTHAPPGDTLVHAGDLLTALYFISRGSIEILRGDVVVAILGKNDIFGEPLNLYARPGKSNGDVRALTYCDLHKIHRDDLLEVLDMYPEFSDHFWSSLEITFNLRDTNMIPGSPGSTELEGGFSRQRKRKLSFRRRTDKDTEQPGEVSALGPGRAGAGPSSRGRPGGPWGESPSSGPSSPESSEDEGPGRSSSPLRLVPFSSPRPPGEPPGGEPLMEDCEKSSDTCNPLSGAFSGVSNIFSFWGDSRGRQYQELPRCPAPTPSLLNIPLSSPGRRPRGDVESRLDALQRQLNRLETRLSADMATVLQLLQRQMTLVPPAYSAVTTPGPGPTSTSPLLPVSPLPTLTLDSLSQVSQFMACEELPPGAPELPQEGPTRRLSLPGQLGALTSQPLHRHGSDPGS

The test has as its target human ether-à-go-go-related gene (hERG) potassium channel (human, UniProt Q12809). Briefly: primary screen, population patch clamp on CHO cells stably expressing hERG; higher = less effect of the substance.
On to `CCC(=O)Nc1ccc(N2CCN(C(=O)c3cccs3)CC2)cc1`, for which the “hERG current change (%, negative = inhibition) at 10uM” value was -7.15%.
On to `Cc1cccc(OCC(O)CNC(=O)c2ccccc2C(=O)O)c1` (centres unmarked), for which the “hERG current change (%, negative = inhibition) at 10uM” value is recorded as -21.2%.
The same measure for `CCN(CC)CCCC(C)NC(=O)c1ccc(C(F)(F)F)cc1.Cl` (centres unmarked): -7.01%; for `c1ccc(-c2nc(NCCCn3ccnc3)c3ccccc3n2)cc1`: -59.3%.
The result for `Clc1cccc(CSc2ccc(-c3cccnc3)nn2)c1` reads -67.3%.
Consider `Cc1ccc(S(=O)(=O)N2CCN(CC(=O)N/N=C/C=C/c3ccccc3)CC2)cc1`, for which the “hERG current change (%, negative = inhibition) at 10uM” value is on record as -73.8%.
Turning to `Cn1c(=NC(=O)C2=NNC(=O)CC2)sc2ccccc21`, the “hERG current change (%, negative = inhibition) at 10uM” value was 15.2%.
Take `COc1ccc(-c2c(-c3ccc(OCC(=O)NN)cc3O)n[nH]c2C(F)(F)F)cc1`: the “hERG current change (%, negative = inhibition) at 10uM” value is -5.25%.
The same measure for `Cc1ccc(S(=O)(=O)NCCCCCC(=O)Nc2cccc(C)c2)cc1`: -39.2%.
The same measure for `CCOC(CNC(=O)c1ccc2c(c1)ncn2-c1cccc(F)c1)OCC`: -17.3%; for `CCC(=O)N1N=C(c2ccc(NS(C)(=O)=O)cc2)CC1c1ccc(N(C)C)cc1` (centres unmarked): -66.2%.
The result for `CCCCn1c(-c2cccc(Br)c2)nc2cc3[nH]c(=O)c(C(C)C)nc3cc21` reads 4.08%.
Regarding `CC(=O)Nc1nc2c(c3c1c(=O)oc1ccccc13)CCCCC2`, the “hERG current change (%, negative = inhibition) at 10uM” value is listed as -7.1%.
The same measure for `COc1ccc(C(=O)c2c3ccc(OC)cc3[n+]([O-])n2Cc2ccc(C(N)=O)cc2)cc1`: -42%; for `COc1ccc(NC(=S)NCc2cccnc2)cc1OC`: 5.8%.
As for `COc1ccc(S(=O)(=O)NCC2CCCN(CC(C)(C)C)C2)cc1` (centres unmarked), the “hERG current change (%, negative = inhibition) at 10uM” value is on record as 14.9%.
As to `CCOc1ccc(C(=O)N2CCn3c2nc2ccccc23)cc1`, the “hERG current change (%, negative = inhibition) at 10uM” value was -5.37%.
Consider `CN1C[C@H](CO)C=C2c3cccc4[nH]cc(c34)C[C@H]21`, for which the “hERG current change (%, negative = inhibition) at 10uM” value is reported as 4.32%.
For `O=S(=O)(NCc1ccc(Cl)cc1)NCc1ccc(Cl)cc1`, the “hERG current change (%, negative = inhibition) at 10uM” value came to 12.7%.
The result for `Cc1ccc(SCCOCCN2CC(C)OC(C)C2)cc1.Cl` (centres unmarked) reads -12.4%; that for `CCC(=O)Nc1nc2ccccc2n1CCN1CCOCC1`, 16.2%.
The same measure for `Cc1nn(-c2ccccc2)c2c1C(c1ccc(F)cc1F)C(C#N)=C(N)O2` (centres unmarked): -9.42%; for `CSCCC(NS(=O)(=O)c1cc(C(=O)O)ccc1Cl)C(=O)O` (centres unmarked): 45%; for `CCc1ccc(-c2cc(C(=O)Nn3cnnc3)c3ccccc3n2)cc1`: 10.7%.
`COc1ccc(OCc2cccc(C(=O)Nn3cc([N+](=O)[O-])cn3)c2)cc1`: the “hERG current change (%, negative = inhibition) at 10uM” value is given as -15.6%.
For `CCCN(CCC)c1nc(-c2ccccn2)nc2ccccc12`, the “hERG current change (%, negative = inhibition) at 10uM” value is -74.4%.
Regarding `FC(F)(F)c1cccc(Cc2noc(CN3CCC(N4CCCCC4)CC3)n2)c1`, the “hERG current change (%, negative = inhibition) at 10uM” value is listed as -74.7%.
The result for `S=C(Nc1ccccc1Cl)N(CCCN1CCOCC1)Cc1ccco1` reads 0.554%; that for `Cc1ccc(CSCC(=O)N/N=C/c2cccc(OC3CSC3)c2)cc1`, 11.4%; that for `Cc1ccc(C)c2[nH]c(=O)c(C(c3nnnn3CCc3ccccc3)N3CCOCC3)cc12` (centres unmarked), -59.4%.
The result for `COC(=O)C1=C(C)N(Cc2cccnc2)C(=O)/C1=C\c1sccc1C` reads -79.2%.
In the case of `O=C1C2(CCC13COC(c1ccc(O)cc1)OC3)COC(c1ccc(O)cc1)OC2` (centres unmarked), the “hERG current change (%, negative = inhibition) at 10uM” value is -2.43%.
The same measure for `CN(C)CCC(O)(c1ccccc1)c1ccccc1.Cl`: -20.2%; for `COc1ccc(C(=O)C2CCCN(Cc3cnc(N4CCCC4)s3)C2)cc1OC` (centres unmarked): -44%.
In the case of `CCOC(=O)C1(CCOc2ccccc2)CCN(Cc2ccc3nonc3c2)CC1`, the “hERG current change (%, negative = inhibition) at 10uM” value turned out to be -17%.
The result for `COc1ccccc1C(=O)Nn1c(-c2cccs2)nc2ccccc2c1=O` reads -2.66%; that for `CC(c1ccco1)N(C(=O)COc1ccc(Cl)cc1)c1ccccn1` (centres unmarked), -12.7%.
The result for `c1ccc(Cn2ccnc2)cc1` reads 19.6%; that for `CC(C)Sc1nc2c([nH]1)c(=N)ncn2Cc1ccccc1`, -5.52%.
With `CC(=O)Nc1cccc(NC(=O)CSc2ccc(-c3cccnc3)nn2)c1`, the “hERG current change (%, negative = inhibition) at 10uM” value was 7.43%.
The same measure for `COC(=O)c1[nH]c2cc(OC)ccc2c1NC(=O)c1c(F)cccc1F`: 2.79%; for `O=C(CCSCCC(=O)NCc1ccco1)NCc1ccco1`: 6.38%; for `O=C(Nc1ccccc1N1CCCC1)c1ccccc1Cl`: 6.75%.
On to `CCN(CC)CCN(C(=O)CCOc1ccccc1)c1nc2c(F)cc(F)cc2s1.Cl`, for which the “hERG current change (%, negative = inhibition) at 10uM” value is -8.13%.
The result for `O=C(CN1C(=O)C2CCCCC2C1=O)Nc1ccccc1N1CCCC1` (centres unmarked) reads 1.43%; that for `COC(=O)C1=C(C)NC(=S)N(C(C)=O)C1c1ccccc1` (centres unmarked), -8.87%.
The same measure for `COc1ccc(Nc2nc(-c3ccccc3)nc3ccccc23)c(OC)c1`: -1.67%; for `O=C(Nc1c(F)cc(F)cc1Br)c1cc(S(=O)(=O)N2CCN(c3ccccn3)CC2)ccc1F`: -15.9%; for `CCOC(=O)c1c(NC(=S)Nc2ccccc2)sc2c1CCN(C)C2`: -74.2%.
Turning to `Cn1nc(-c2ccccc2)c2nc3ccccc3nc21`, the “hERG current change (%, negative = inhibition) at 10uM” value came out at -5.31%.
The same measure for `COCc1ccc(C(=O)N(C)C2CCCN(Cc3ccccc3F)C2)o1` (centres unmarked): 0.722%; for `O=C(NCCCNc1ccc([N+](=O)[O-])cc1Cl)c1ccccc1F`: -4.03%; for `CCOC(=O)C1(CCOc2ccccc2)CCN(Cc2ccc(-n3cccn3)cc2)CC1`: -84.1%.
The same measure for `C=CCN1C(=O)/C(=C\c2cccc(OC(=O)c3ccco3)c2)SC1=S`: 2.37%; for `Cc1ccc(SCC2=NN(c3nc(C)cc(C)n3)C(=O)C2)cc1`: -16%; for `CC(NC(=O)Cn1cnnn1)C12CC3CC(CC(C3)C1)C2` (centres unmarked): 7.75%.
Take `Cc1ccc2nc(-c3ccc(SCC(=O)Nc4ccc5c(c4)OCCO5)nc3)[nH]c2c1`: the “hERG current change (%, negative = inhibition) at 10uM” value was -5.51%.
The result for `COc1ccc(C(=O)N2CCN(Cc3ccccc3)CC2)cc1[N+](=O)[O-]` reads -52%; that for `O=C(O)c1ccc(C(=O)O)c(C(=O)c2ccc(NC(=O)c3ccccc3)cc2)c1`, 8.99%; that for `CC(=O)c1ccc(S(=O)(=O)NCC(=O)N2CCN(C/C=C/c3ccccc3)CC2)cc1`, -38.7%.
The same measure for `CCN(CCCNS(=O)(=O)c1cc(-c2cc(C)no2)ccc1C)Cc1ccccc1`: -61.3%; for `COc1ccccc1NC(=O)NCCCN1CCN(c2cccc(Cl)c2)CC1`: -73.7%.
For the compound `CN1CCC(Oc2ccc(Sc3ccccc3)cc2)CC1.Cl`, the “hERG current change (%, negative = inhibition) at 10uM” value is -67%.
The result for `COc1ccc(CCNC(=O)c2c(O)c3ccccc3[nH]c2=O)cc1` reads 15.4%; that for `CCOC(=O)c1cn2nc(Oc3ccc(C)cc3)ccc2n1`, 1.97%; that for `O=C(COc1ccccc1)N(Cc1cc2ccccc2[nH]c1=O)CC1CCCO1` (centres unmarked), -1.24%.
The result for `COc1ccc(/C=C(\NC(=O)c2ccc([N+](=O)[O-])cc2)C(=O)NCCCn2ccnc2)cc1` reads -69.4%; that for `CC(=O)c1sc(NC(=O)CS(=O)(=O)c2ccccc2)nc1C`, -25.3%; that for `Cc1cc(=O)n(C)c(=O)n1CCCCOc1ccc([N+](=O)[O-])cc1`, -68.9%.
In the case of `CCOC(=O)N1CCN(c2cc(C)c([N+](=O)[O-])cc2F)CC1`, the “hERG current change (%, negative = inhibition) at 10uM” value is listed as -8.16%.
The same measure for `O=C(NCCCN1CCOCC1)c1ccc(S(=O)(=O)Nc2cccc(C(F)(F)F)c2)cc1`: -12.8%; for `O=S(=O)(c1ccc2c(c1)OCCO2)N1CCC(n2nnc3cc(C(F)(F)F)ccc32)CC1`: -16.4%.
For the compound `Cc1ccc(NC(=S)N=Nc2c(O)[nH]c3ccccc23)cc1`, the “hERG current change (%, negative = inhibition) at 10uM” value is on record as 9.41%.
The same measure for `COCCn1c(SCC(=O)Nc2sc(C)c(C)c2C#N)nnc1-c1ccc(OC)cc1`: -52.1%.
The same measure for `Cc1ccc(N2CC(C(=O)N3CCCCC3)CC2=O)cc1C` (centres unmarked): -21.2%.
Consider `COC(=O)/C=C1\C(=O)N(c2nc3ccc(OC)cc3s2)C(=S)N1c1ccc(F)cc1`, for which the “hERG current change (%, negative = inhibition) at 10uM” value came out at -7.23%.
`Cc1c(OCC(=O)NCCCN2CCOCC2)ccc2c1oc(=O)c1ccccc12`: the “hERG current change (%, negative = inhibition) at 10uM” value is reported as -46.6%.
Consider `Cc1ccc(S(=O)(=O)N2CCN(c3ncnc4c3cnn4-c3ccccc3)CC2)cc1`, for which the “hERG current change (%, negative = inhibition) at 10uM” value is given as 14.3%.
The same measure for `CCCCCCn1c(SCC(C)C)nc2c1c(=O)[nH]c(=O)n2C`: 10.3%.
The same measure for `CN1CCc2c1nc1ccccc1c2N.O=C(O)c1cc([N+](=O)[O-])ccc1Cl`: -9.41%.
`CC1CCN(C2(O)C(=O)Nc3ccc(Cl)cc32)CC1` (centres unmarked): the “hERG current change (%, negative = inhibition) at 10uM” value is reported as 4.26%.
Take `COc1ccc(-c2[nH]c(-c3ccc4c(c3)OCO4)nc2-c2ccccc2)cc1`: the “hERG current change (%, negative = inhibition) at 10uM” value is recorded as 1.88%.
The result for `O=C(N/N=C1\C(=O)c2cccc3cccc1c23)c1ccc(O)cc1` reads 8.35%.
Turning to `Cc1ccc(NC(=O)COc2ccc(S(=O)(=O)N3CCOCC3)cc2)cc1`, the “hERG current change (%, negative = inhibition) at 10uM” value was determined as 7.98%.
With `Fc1ccc(C2CC(c3ccccc3)n3ncnc3N2)cc1` (centres unmarked), the “hERG current change (%, negative = inhibition) at 10uM” value is -29.3%.
The result for `O=C(CNC(=O)c1ccco1)OC(C(=O)c1ccccc1)c1ccccc1` (centres unmarked) reads 0.438%.
